Screens deposited in PubChem by Broad Institute.
Shown are actives, neighbours in structure and some others; about 3% of the full set was active somewhere.
Vif inh: HIV Vif self-association inhibitors, primary screen, imaging, HEK293T, single point | actives 0.35% (n = 340,000) | HEK293T cells, Vif self-association by quenched fluorescence, 24 h | AID 602346, 2012 | inhibition, % at 7.49 µM; in the data active = inhibition above about 50%, passing the limit was not always enough; inconclusive = no clear call, values can overlap the other calls; inactive = below about 31%
PfHsp90 yeast 2: growth inhibition of PfHsp90-expressing yeast, primary screen, antimalarial PfHsp90 inhibitor project, S. cerevisiae, BacTiter-Glo luminescence, single point, set 2. BacTiter-Glo ATP, 48 h; yeast lacking PDR1 and PDR3 efflux regulators. inhibition, % at 9.4 µM. actives 0.32% (n = 310,000). AID 504621, 2011;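 active = every replicate shows inhibition above about 80%, whatever the replicate mean, limit read from the data; inconclusive = mean inhibition reaches the set limit but some replicate falls short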;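 note: 0% = DMSO neutral controls and 100% = 20 µM radicicol positive controls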
esBAF inh: Bmi1 luciferase reporter increase in mESCs, primary screen, esBAF inhibitor project, mouse ES cells, Bmi1 luciferase knock-in, single point | AID 602393, 2012 | actives 2% (n = 350,000) | 24 h; 100% = twice the neutral-well signal | reporter increase, % at 12.5 µM; in the data active = activation above about 40%; inconclusive = no clear call, values can overlap the other calls;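 note: 0% = median of the plate's neutral control wells and 100% = double that signal; a rise in the Bmi1 reporter signal indicates esBAF inhibition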
Wnt act: Wnt/beta-catenin pathway activators, primary screen, cell-based, plate reader, single point. actives 1.2% (n = 300,000). Wnt/beta-catenin reporter cell assay, activator. activation, % at 9.35 µM; in the data active = activation above about 30%, passing the limit was not always enough; inconclusive = no clear call, values can overlap the other calls;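 note: 0% = neutral control wells and 100% = positive control wells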
MITF act: activators of MITF-driven TRPM1 promoter reporter, primary screen, cell-based, SK-MEL-5, luciferase, single point | actives 0.75% (n = 300,000) | SK-MEL-5 TRPM1-promoter luciferase, 24 h; % of positive control, neutral wells = 0 | activation, % at 12.5 µM | AID 588334, 2011;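 active = mean activation of at least 80% with every replicate also reaching 80%; inconclusive = mean reaches 80% but some replicate falls short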;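 note: 0% = neutral control wells and 100% = parthenolide positive control wells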
N-glyco inh: increase of ERlucT glycosylation luciferase signal, primary screen, N-linked glycosylation inhibitor project, D54 ERlucT cells, luminescence, set 2; D54 ERlucT glycosylation luciferase reporter, 24 h; percent of 100 nM tunicamycin response; reporter increase, % at 12.5 µM; actives 0.23% (n = 360,000); AID 588692, 2011;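 active = mean luciferase reporter signal, scaled so untreated is 0 and the glycosylation-blocking control 100, at or above a set limit in every replicate; inconclusive = mean reaches the limit but not every replicate does; inactive = mean below the limit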;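 note: luciferase carries N-glycosylation sites so blocking glycosylation raises the light; 0% = median of neutral control wells and 100% = median of 100 nM tunicamycin wells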
Starred values were filed as active, the others as inactive.

How did COc1ccc(-c2cc(=O)c3ccc(O)cc3o2)cc1OC do in these assays?
Vif inh: 5.5; esBAF inh: 20.6; Wnt act: -1.6; N-glyco inh: 6.5

How did Cc1ccc(-c2nc(C=Nc3ccccc3)c(O)o2)cc1 do in these assays?
Vif inh: -1.9; PfHsp90 yeast 2: -33.4; Wnt act: 3.4; MITF act: 43.4; N-glyco inh: 2.7

Results for O=C(Nc1ncc([N+](=O)[O-])s1)c1cccc([N+](=O)[O-])c1 ?
Vif inh: -4.9; PfHsp90 yeast 2: 25.2; esBAF inh: -58.0; Wnt act: 37.6*; MITF act: -5.0; N-glyco inh: -14.1

Results for COc1ccc(-c2noc(COc3ccc4c(c3)OCO4)n2)cc1 ?
Vif inh: 3.4; PfHsp90 yeast 2: 26.9; esBAF inh: -6.4; MITF act: 9.8; N-glyco inh: 0.6

How did COc1cccc(C(NC(C)=O)c2ccc3cccnc3c2O)c1 (stereo not given) do in these assays?
Vif inh: 9.0; PfHsp90 yeast 2: 13.2; esBAF inh: -27.7; Wnt act: -2.6; MITF act: -82.9; N-glyco inh: -7.4

How did Cc1ccc(S(=O)(=O)Nc2cccc3c2O[C@@H](CN(C)C(=O)Nc2ccc4c(c2)OCO4)[C@H](C)CN([C@H](C)CO)C3=O)cc1 do in these assays?
esBAF inh: 28.0

How did O=c1oc2ccc3ccccc3c2cc1-c1nc2ccccc2o1 do in these assays?
PfHsp90 yeast 2: 31.4; esBAF inh: -3.4; MITF act: 8.4; N-glyco inh: 5.1

What do the screens show for `COn1c(-c2ccc(Cl)cc2)nc2ccc(Cl)cc21`?
Vif inh: 4.2; esBAF inh: 4.6; Wnt act: 57.4*; MITF act: 21.7; N-glyco inh: -1.1

What do the screens show for `CCCCn1nc2cc(C(=O)NCCc3cccs3)ccc2c1OCC`?
Vif inh: 5.4; PfHsp90 yeast 2: 3.2; esBAF inh: 41.4*; Wnt act: 3.3; MITF act: 33.6; N-glyco inh: -0.3

What do the screens show for `Cc1ccc(NC(=O)CN2CCCC2c2cccn2C)c(Br)c1` (stereo not given)?
Vif inh: 4.3; esBAF inh: 16.3; Wnt act: 10.4; MITF act: 108.7*; N-glyco inh: -7.9

What do the screens show for `Nc1nc(Cl)nc2ccc(Br)cc12`?
Vif inh: -4.7; PfHsp90 yeast 2: -2.1; MITF act: -4.1; N-glyco inh: -10.4

What do the screens show for `Cc1cccc(C(=O)Nc2scc(-c3ccc(Br)cc3)c2C(=O)O)c1`?
Vif inh: -6.7; PfHsp90 yeast 2: -15.8; Wnt act: 6.5; N-glyco inh: 0.3

What do the screens show for `COc1ccc(C(=O)Nc2cccc(S(=O)(=O)N(C)C)c2)cc1S(=O)(=O)N1CCOCC1`?
Vif inh: -20.6; esBAF inh: 7.3; Wnt act: -4.6; MITF act: -2.8; N-glyco inh: -1.7

How did COc1ccc(-c2nc3cc([N+](=O)[O-])ccc3o2)cc1 do in these assays?
Vif inh: 3.5; PfHsp90 yeast 2: -13.4; Wnt act: 18.1; MITF act: 36.2; N-glyco inh: -10.4

What do the screens show for `C[C@H]1CN([C@@H](C)CO)C(=O)c2c(c3ccccc3n2C)-c2ccccc2CO[C@H]1CN(C)C(=O)Nc1ccc2c(c1)OCO2`?
esBAF inh: 60.0*

Results for COc1cc(OC)cc(C(=O)Nc2cccc(-c3ccc(N4CCOCC4)nn3)c2)c1 ?
Vif inh: -10.7; PfHsp90 yeast 2: -9.7; esBAF inh: 33.2; Wnt act: 19.8; MITF act: 101.3*; N-glyco inh: -2.8

Results for CCCc1sc(N/N=C/c2ccccn2)nc1-c1ccc(F)cc1 ?
PfHsp90 yeast 2: 124.1*; esBAF inh: 9.6; MITF act: -58.3; N-glyco inh: -12.0

What do the screens show for `COc1ccc(C(=O)Nc2ccc(C3CC3(Cl)Cl)cc2)cc1` (stereo not given)?
Vif inh: -2.7; esBAF inh: 90.9*; Wnt act: -1.1; MITF act: 36.7; N-glyco inh: -2.0

Results for O=C(COc1ccc2c(c1)CCC2)N1CCc2ccccc21 ?
Vif inh: -4.1; esBAF inh: 78.2*; Wnt act: 60.2*; N-glyco inh: -4.6

How did Cc1cccc(OCCn2c(=O)sc3ccccc32)c1 do in these assays?
Vif inh: -1.3; PfHsp90 yeast 2: -17.7; esBAF inh: 68.2*; MITF act: 90.6*; N-glyco inh: -5.9

What do the screens show for `CCN(CC)c1ccc(NC(=O)c2cncc(Br)c2)cc1`?
Vif inh: -0.5; PfHsp90 yeast 2: -14.2; MITF act: 58.3; N-glyco inh: -5.4

What do the screens show for `O=C(Nc1ccc(F)cc1F)c1ccc2nc(N3CCOCC3)sc2c1`?
Vif inh: -8.6; PfHsp90 yeast 2: -9.9; esBAF inh: 41.7*; Wnt act: 3.0; N-glyco inh: 0.2

What do the screens show for `CCOc1ccc(N2CC(C(=O)Nc3nnc(Cc4ccc(OC)cc4)s3)CC2=O)cc1` (stereo not given)?
Vif inh: 19.3; PfHsp90 yeast 2: -3.7; esBAF inh: 4.6; Wnt act: -0.5; MITF act: 6.6; N-glyco inh: 1.3

Results for O=C(OCCc1cc2ccccc2c(=O)o1)c1cccs1 ?
Vif inh: 0.1; PfHsp90 yeast 2: 27.6; esBAF inh: 74.6*; Wnt act: -0.2; MITF act: 92.9*; N-glyco inh: -3.6

Results for O=C(COC(=O)c1ccccc1SCC(=O)N1CCCC1)Nc1ccc(OC(F)F)cc1 ?
Vif inh: 4.4; PfHsp90 yeast 2: 16.4; esBAF inh: 0.4; Wnt act: 0.0; MITF act: 10.7; N-glyco inh: 0.2

Results for Cc1ccc(N/C=C/C(=O)c2ccco2)c(O)c1 ?
Vif inh: -2.0; PfHsp90 yeast 2: -23.7; esBAF inh: inconclusive; Wnt act: 56.5*; MITF act: 52.7; N-glyco inh: -6.5

How did COc1c(OC(C)=O)ccc(/C=C/c2ccc3ccccc3n2)c1[N+](=O)[O-] do in these assays?
Vif inh: -5.0; PfHsp90 yeast 2: -9.0; esBAF inh: 31.2; Wnt act: 25.8; MITF act: 112.6*; N-glyco inh: -5.9

Results for COc1ccc(C=C2CS(=O)(=O)CC(=Cc3ccc(OC)cc3)C2=O)cc1 ?
Vif inh: 111.6*; esBAF inh: 0.9; Wnt act: -8.7; N-glyco inh: 12.5

How did C/C(=N\NC(=O)c1c([N+](=O)[O-])c(C)nn1C)c1ccc(NC(=O)C2CCCC2)cc1 do in these assays?
Vif inh: 64.2*; PfHsp90 yeast 2: 22.3; esBAF inh: -18.8; Wnt act: -3.5; MITF act: -16.8; N-glyco inh: 33.1*
